Measurements from PubChem BioAssay (EPA / NIEHS).
Records with an inconclusive call do not appear. The source made the active and inactive calls. The calls were made as follows, unless noted: active = hit-call score of the fitted dose curve at least 0.9, where 1 is the maximum; inactive = score below 0.9.

Assays:
[1] = target: Paired box protein Pax-6 (Homo sapiens) (UniProt P26367); assay: ATG_Pax6_CIS: Attagene CIS-FACTORIAL HepG2 Assay for human Paired Box 6 (PAX6) (AID 2282956); conditions: HepG2 CIS-FACTORIAL PAX6 reporter transcription, RNA readout; actives raise or lower the signal
Sequence of Paired box protein Pax-6 (Homo sapiens) (P26367 whole entry, looked up): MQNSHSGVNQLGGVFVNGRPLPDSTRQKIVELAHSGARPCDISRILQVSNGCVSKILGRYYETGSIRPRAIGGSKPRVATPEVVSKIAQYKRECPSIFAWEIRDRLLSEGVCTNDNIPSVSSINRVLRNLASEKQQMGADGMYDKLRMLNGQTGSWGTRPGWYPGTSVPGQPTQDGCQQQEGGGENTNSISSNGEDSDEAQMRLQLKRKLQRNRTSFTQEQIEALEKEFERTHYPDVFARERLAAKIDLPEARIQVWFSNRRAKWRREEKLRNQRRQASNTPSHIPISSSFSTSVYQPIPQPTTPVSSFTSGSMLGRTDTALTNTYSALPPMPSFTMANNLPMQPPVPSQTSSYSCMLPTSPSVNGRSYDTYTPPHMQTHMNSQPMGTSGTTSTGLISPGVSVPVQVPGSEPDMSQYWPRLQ
Procedure, shortened: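 Transient MRTU transfection of HepG2 → compound exposure 24 h → TriZol RNA, oligo(dT) RT → PCR, 6-FAM primer extension, HpaI cut → capillary electrophoresis; activity fitted both directions against DMSO.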

[2] = ATG_PXRE_CIS: Attagene CIS-FACTORIAL HepG2 Assay for human Pregnane X Receptor Element (PXRE) (AID 2282957); conditions: HepG2 Attagene CIS-FACTORIAL PXRE reporter, mRNA; actives raise or lower the signal
Procedure, shortened: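 Transiently transfected HepG2 cells were dosed and incubated for 24 h. RNA was then isolated, DNase-treated, reverse-transcribed and reporter sequences amplified. Labeled, HpaI-digested fragments were quantified by capillary electrophoresis against DMSO.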

[3] = ATG_RORE_CIS: Attagene CIS-FACTORIAL HepG2 Assay for human RAR-related Orphan Receptor Element (RORE) (AID 2282959); conditions: HepG2 Attagene cis-factorial RORE reporter, mRNA; actives raise or lower the signal
Procedure, shortened: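 Transfect HepG2 with MRTUs; treat 24 h; extract RNA; RT with oligo(dT); PCR with reporter-specific primers; 6-FAM primer extension; HpaI digest 2 h at 37 C; capillary electrophoresis. Fit vs DMSO, bidirectional.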

[4] = ATG_Sox_CIS: Attagene CIS-FACTORIAL HepG2 Assay for human SRY-box transcription factor (SOX) (AID 2282960); conditions: HepG2 Attagene cis-factorial SOX reporter, mRNA; actives raise or lower the signal
Procedure, shortened: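 Fluorescence-labelled cDNA fragments from reporter transcripts, sized by CE, give the signal. Cells: HepG2, transiently transfected with cis-regulated reporter units. Exposure 24 h; DMSO negative control; bidirectional curve fitting.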

[5] = target: Transcription factor Sp1 (Homo sapiens) (UniProt P08047); assay: ATG_Sp1_CIS: Attagene CIS-FACTORIAL HepG2 Assay for human Specificity Protein 1 (Sp1) (AID 2282961); conditions: HepG2 Sp1 cis-reporter transcription, actives raise or lower the signal
Sequence of Transcription factor Sp1 (Homo sapiens) (P08047 whole entry, looked up): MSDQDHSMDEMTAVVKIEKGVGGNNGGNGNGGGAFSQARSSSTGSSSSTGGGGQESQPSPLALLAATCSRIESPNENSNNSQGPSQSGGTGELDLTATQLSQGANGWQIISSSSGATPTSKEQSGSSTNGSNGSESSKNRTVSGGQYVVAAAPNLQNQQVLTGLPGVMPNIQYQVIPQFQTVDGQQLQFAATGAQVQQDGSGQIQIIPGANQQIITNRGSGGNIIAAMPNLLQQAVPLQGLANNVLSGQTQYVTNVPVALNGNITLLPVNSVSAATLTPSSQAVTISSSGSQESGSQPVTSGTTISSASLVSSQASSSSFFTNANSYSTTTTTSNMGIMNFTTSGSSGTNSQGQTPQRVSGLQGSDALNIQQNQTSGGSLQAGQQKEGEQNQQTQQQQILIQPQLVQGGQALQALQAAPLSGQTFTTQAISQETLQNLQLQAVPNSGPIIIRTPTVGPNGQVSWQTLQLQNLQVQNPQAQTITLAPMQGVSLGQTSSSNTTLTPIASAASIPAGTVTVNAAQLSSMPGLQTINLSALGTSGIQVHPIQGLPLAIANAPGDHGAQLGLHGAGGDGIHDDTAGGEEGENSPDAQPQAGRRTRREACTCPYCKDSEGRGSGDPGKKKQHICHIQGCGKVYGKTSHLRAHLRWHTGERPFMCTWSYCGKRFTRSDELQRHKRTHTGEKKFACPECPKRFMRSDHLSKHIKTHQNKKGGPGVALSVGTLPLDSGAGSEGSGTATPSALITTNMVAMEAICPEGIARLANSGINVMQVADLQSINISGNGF
Procedure, shortened: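 Chemicals are dosed onto HepG2 cells transfected with multiple cis-promoter reporter constructs, and after 24 h reporter RNA is reverse-transcribed, PCR-amplified and resolved by capillary electrophoresis for fluorescence quantitation; activity is scored up or down against DMSO.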

[6] = ATG_SREBP_CIS: Attagene CIS-FACTORIAL HepG2 Assay for human Sterol Regulatory Element Binding (SREBP) (AID 2282962); conditions: HepG2 Attagene cis-factorial SREBP reporter, mRNA; actives raise or lower the signal
Procedure, shortened: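 Transfected HepG2 (cis-regulated reporter library, endogenous TFs) → compound 24 h → total RNA → oligo(dT) RT → reporter-specific PCR → FAM primer extension, HpaI cut → CE fluorescence. Fit bidirectional vs DMSO.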

[7] = target: Signal transducer and activator of transcription 3 (Homo sapiens) (UniProt P40763); assay: ATG_STAT3_CIS: Attagene CIS-FACTORIAL HepG2 Assay for human Signal Transducer and Activator of Transcription 3 (STAT3) (AID 2282963); conditions: HepG2, Attagene cis-factorial STAT3 reporter transcription; actives raise or lower the signal
Sequence of Signal transducer and activator of transcription 3 (Homo sapiens) (P40763 whole entry, looked up): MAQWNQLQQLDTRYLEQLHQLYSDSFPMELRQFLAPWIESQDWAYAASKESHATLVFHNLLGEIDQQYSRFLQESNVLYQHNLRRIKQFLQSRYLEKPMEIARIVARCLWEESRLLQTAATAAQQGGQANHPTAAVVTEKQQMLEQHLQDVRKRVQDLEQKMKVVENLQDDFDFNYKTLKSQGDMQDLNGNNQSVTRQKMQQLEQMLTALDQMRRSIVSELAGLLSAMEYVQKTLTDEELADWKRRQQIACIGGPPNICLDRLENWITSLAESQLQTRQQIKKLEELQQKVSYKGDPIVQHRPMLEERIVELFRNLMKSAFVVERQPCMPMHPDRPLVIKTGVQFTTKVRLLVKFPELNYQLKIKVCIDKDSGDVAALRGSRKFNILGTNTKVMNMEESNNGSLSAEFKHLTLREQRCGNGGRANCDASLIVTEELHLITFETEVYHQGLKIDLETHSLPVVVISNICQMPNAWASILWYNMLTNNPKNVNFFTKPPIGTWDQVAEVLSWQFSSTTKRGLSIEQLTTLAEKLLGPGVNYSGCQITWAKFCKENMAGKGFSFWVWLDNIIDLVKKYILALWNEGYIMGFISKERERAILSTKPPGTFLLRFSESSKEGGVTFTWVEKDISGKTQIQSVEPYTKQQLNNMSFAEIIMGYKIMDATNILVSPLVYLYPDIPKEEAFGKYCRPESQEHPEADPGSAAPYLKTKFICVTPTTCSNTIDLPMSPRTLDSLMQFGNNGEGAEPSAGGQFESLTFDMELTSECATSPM
Procedure, shortened: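 HepG2 cells transiently transfected with cis-element-driven multiple reporter transcription units; after 24 h chemical exposure, reporter mRNA measured by RT-PCR, 6-FAM primer-extension labelling, HpaI digestion and capillary electrophoresis. Bidirectional fitting versus DMSO baseline.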

[8] = ATG_TA_CIS: Attagene CIS-FACTORIAL HepG2 Assay for human TA Basal Promoter (AID 2282964); conditions: HepG2 Attagene CIS-factorial TA basal promoter reporter; actives raise or lower the signal
Procedure, shortened: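 HepG2 cells transiently transfected with multiple reporter units under cis promoter elements, reporting endogenous transcription factor activity; this endpoint tracks the TA basal promoter as background control. Reporter mRNA after 24 h dosing measured by RT-PCR/capillary electrophoresis; bidirectional fits versus DMSO.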

[9] = ATG_TCF_b_cat_CIS: Attagene CIS-FACTORIAL HepG2 Assay for human T-Cell-Factor with beta-catenin (TCF/b-cat) (AID 2282965); conditions: HepG2 TCF/beta-catenin cis-reporter transcription, actives raise or lower the signal
Procedure, shortened: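 HepG2 cells transiently transfected with multiple cis-promoter-regulated reporter transcription units, so endogenous transcription factor activity is measured. Reporter mRNA read 24 hours after dosing by RT-PCR, fluorescent labelling and capillary electrophoresis; bidirectional fitting against DMSO.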

[10] = ATG_TAL_CIS: Attagene CIS-FACTORIAL HepG2 Assay for human TAL Basal Promoter (AID 2282966); conditions: HepG2 Attagene cis-factorial TAL promoter reporter; actives raise or lower the signal;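 also: background control endpoint measuring basal TAL promoter reporter mRNA not a specific factor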
Procedure, shortened: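 Readout: reporter mRNA, fluorescence by CE. System: HepG2, transient multi-reporter transfection, endogenous TF activity. Exposure: 24 h. Analysis: bidirectional, DMSO-normalized; background control.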

[11] = ATG_TGFb_CIS: Attagene CIS-FACTORIAL HepG2 Assay for human Transforming Growth Factor (TGF) (AID 2282967); conditions: HepG2 Attagene CIS TGFb reporter, mRNA transcription; actives raise or lower the signal
Procedure, shortened: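 HepG2 cells transiently transfected with cis-promoter-driven multiple reporter units measure endogenous TF activity; reporter mRNA quantified at 24 h by RT-PCR, FAM labeling, HpaI digestion and capillary electrophoresis. Bidirectional fit vs DMSO.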

[12] = target: Nuclear receptor subfamily 1 group I member 3 (Homo sapiens) (UniProt Q14994); assay: ATG_CAR_TRANS: Attagene TRANS-FACTORIAL HepG2 Assay for human Constitutive Androstane Receptor (CAR) (AID 2282969; active = hit-call score of the fitted dose curve at least 0.9, where 1 is the maximum;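 also: activators raise reporter mRNA above DMSO so AC50 marks induction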); conditions: HepG2 Attagene TRANS-FACTORIAL CAR reporter
Sequence of Nuclear receptor subfamily 1 group I member 3 (Homo sapiens) (Q14994 whole entry, looked up, the tested form may be a part): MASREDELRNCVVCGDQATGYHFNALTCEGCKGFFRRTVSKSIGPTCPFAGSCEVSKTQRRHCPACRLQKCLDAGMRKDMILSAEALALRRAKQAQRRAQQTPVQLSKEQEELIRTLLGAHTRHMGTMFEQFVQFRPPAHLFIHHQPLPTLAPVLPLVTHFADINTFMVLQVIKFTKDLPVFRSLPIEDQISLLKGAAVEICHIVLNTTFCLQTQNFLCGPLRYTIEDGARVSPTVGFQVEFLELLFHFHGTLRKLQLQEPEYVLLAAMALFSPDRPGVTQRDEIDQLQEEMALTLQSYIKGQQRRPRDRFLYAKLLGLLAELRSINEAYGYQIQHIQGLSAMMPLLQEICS
Procedure, shortened: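 HepG2 cells transiently transfected with multiplexed GAL4-UAS reporter units expressing chimeric NR-Gal4 proteins; compound exposure 24 h. Reporter mRNA measured by RT-PCR, 6-FAM labelling, HpaI digestion and capillary electrophoresis; gain-of-signal fitted against DMSO baseline.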

[13] = target: X-box-binding protein 1 (Homo sapiens) (UniProt P17861); assay: ATG_Xbp1_CIS: Attagene CIS-FACTORIAL HepG2 Assay for human X-box Binding Protein 1 (XBP1) (AID 2282972); conditions: HepG2 XBP1 cis-element reporter, Attagene multiplex; actives raise or lower the signal
Sequence of X-box-binding protein 1 (Homo sapiens) (P17861 whole entry, looked up): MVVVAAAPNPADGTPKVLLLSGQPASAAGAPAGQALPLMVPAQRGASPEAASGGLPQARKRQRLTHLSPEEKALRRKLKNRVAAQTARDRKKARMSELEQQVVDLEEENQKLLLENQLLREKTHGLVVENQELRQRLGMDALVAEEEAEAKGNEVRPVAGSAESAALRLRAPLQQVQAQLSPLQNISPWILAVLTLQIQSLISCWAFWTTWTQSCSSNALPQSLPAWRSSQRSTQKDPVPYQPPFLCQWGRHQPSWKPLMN
Procedure, shortened: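 HepG2, transient MRTU transfection (cis-promoter driven), 24 h compound exposure. Total RNA → oligo(dT) RT → PCR → 6-FAM labeling → HpaI cut → CE. Bidirectional fit vs DMSO.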

[14] = ATG_M_19_TRANS: Attagene TRANS-FACTORIAL HepG2 Assay for M19 Transcription Factor (Internal Marker) (AID 2282974; active = hit-call score of the fitted dose curve at least 0.9, where 1 is the maximum); conditions: HepG2 Attagene TRANS-FACTORIAL M19 internal marker reporter
Procedure, shortened: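 Multiplexed TRANS format: HepG2 liver cells bearing transient GAL4-UAS reporter units, chemical treatment 24 h, reporter transcripts quantified by RT-PCR plus capillary electrophoresis. DMSO defines baseline.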

[15] = ATG_PPRE_CIS: Attagene CIS-FACTORIAL HepG2 Assay for human Peroxisome Proliferator-activated Response Element (PPRE) (AID 2282958); conditions: HepG2 PPRE cis-element reporter, Attagene transcription factor profiling; actives raise or lower the signal
Procedure, shortened: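 DMSO served as negative control and baseline for bidirectional curve fitting. Signal came from PPRE-regulated reporter mRNA in HepG2 cells, measured 24 h post-dosing by RT-PCR, 6-FAM primer extension and capillary electrophoresis.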

[16] = ATG_VDRE_CIS: Attagene CIS-FACTORIAL HepG2 Assay for human Vitamin D Receptor Element (VDRE) (AID 2282968); conditions: HepG2 VDRE cis-reporter transcription, actives raise or lower the signal
Procedure, shortened: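 HepG2 cells transiently transfected with cis-element reporter units, dosed 24 h; reporter mRNA measured by RT-PCR, 6-FAM labeling, HpaI digestion and capillary electrophoresis. Activity fitted bidirectionally against DMSO baseline.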

[17] = target: Estrogen receptor (Homo sapiens) (UniProt P03372); assay: ATG_ERa_TRANS: Attagene TRANS-FACTORIAL HepG2 Assay for human Estrogen Receptor alpha (ERa) (AID 2282970; active = hit-call score of the fitted dose curve at least 0.9, where 1 is the maximum); conditions: HepG2 Attagene TRANS ERa GAL4 reporter, mRNA
Sequence of Estrogen receptor (Homo sapiens) (P03372 whole entry, looked up, the tested form may be a part): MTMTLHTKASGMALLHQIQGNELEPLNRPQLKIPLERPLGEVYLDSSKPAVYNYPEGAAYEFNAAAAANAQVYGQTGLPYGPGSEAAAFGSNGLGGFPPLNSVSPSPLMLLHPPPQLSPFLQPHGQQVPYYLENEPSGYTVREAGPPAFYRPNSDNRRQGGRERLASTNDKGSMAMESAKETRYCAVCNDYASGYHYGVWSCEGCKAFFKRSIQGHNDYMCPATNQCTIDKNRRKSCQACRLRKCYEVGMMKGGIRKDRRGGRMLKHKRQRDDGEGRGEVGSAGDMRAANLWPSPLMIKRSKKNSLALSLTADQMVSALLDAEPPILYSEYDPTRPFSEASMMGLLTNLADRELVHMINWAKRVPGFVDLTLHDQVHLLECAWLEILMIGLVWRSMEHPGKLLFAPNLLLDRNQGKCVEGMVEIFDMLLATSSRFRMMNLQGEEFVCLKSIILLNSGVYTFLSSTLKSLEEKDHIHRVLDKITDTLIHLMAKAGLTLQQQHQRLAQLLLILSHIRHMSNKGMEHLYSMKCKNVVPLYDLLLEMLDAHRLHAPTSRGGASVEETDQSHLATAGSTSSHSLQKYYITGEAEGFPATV
Procedure, shortened: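 Transactivation via ERa-Gal4 chimera in HepG2; 24 hour incubation; reporter mRNA detected by fluorescence RT-PCR and capillary electrophoresis.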

[18] = ATG_GAL4_TRANS: Attagene TRANS-FACTORIAL HepG2 Assay for GAL4 (Internal Marker) (AID 2282976; active = hit-call score of the fitted dose curve at least 0.9, where 1 is the maximum); conditions: HepG2 Attagene TRANS GAL4 internal marker reporter
Procedure, shortened: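 Fluorescence from capillary electrophoresis of labelled RT-PCR products quantifies reporter mRNA induction after 24 h dosing of HepG2 cells carrying transfected GAL4-UAS reporter transcription units. Vehicle DMSO serves as baseline.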

Measured: AC50

C#CC(O)C(CC)CCCC (centres undefined)
active: [2] 15 µM | [5] 154 µM | [9] 67.9 µM
not listed: [15] | [16] | [17] | [18]
inactive: all other assays above

CCCCCCCCCCCCCCOS(=O)(=O)O
active: [11] 15.1 µM
not listed: [3] | [12] | [14] | [17] | [18]
inactive: all other assays above

COC(=O)CCCC(=O)OC
not listed: [12] | [14] | [15] | [17] | [18]
inactive: all other assays above

CCCCc1nc2cccnc2n1Cc1ccc(-c2ccccc2-c2nnn[nH]2)cc1
active: [2] 27.2 µM
not listed: [15] | [18]
inactive: all other assays above

CC(C)c1cccc(C(C)C)c1NC(=O)NS(=O)(=O)c1cc(C(C)(C)O)co1
active: [2] 16.7 µM | [16] 29.7 µM
not listed: [12] | [14] | [15] | [17]
inactive: all other assays above

NCCOCCOCCN
not listed: [6] | [15] | [17] | [18]
inactive: all other assays above
